Measurements reported in paper PMC7862700, “An all-to-all approach to the identification of sequence-specific readers for epigenetic DNA modifications on cytosine”.

Legend:
Assay in all cases: DAPPL (digital affinity profiling via proximity ligation, sequencing); 10 mM Tris-HCl pH 7.5, 50 mM NaCl, 1 mM DTT, 4% glycerol, room temperature, 30 min; GST-TFs on glutathione beads, 16-mer random dsDNA library, 0.1% formaldehyde crosslink after washing; high values mean tight binding
Conditions in all cases: protein: recombinant; tags: N-terminal GST; dsDNA, one strand shown
FLI1 = target: T1, FLI1 (Homo sapiens, UniProt Q01543 1-452)
T1 sequence: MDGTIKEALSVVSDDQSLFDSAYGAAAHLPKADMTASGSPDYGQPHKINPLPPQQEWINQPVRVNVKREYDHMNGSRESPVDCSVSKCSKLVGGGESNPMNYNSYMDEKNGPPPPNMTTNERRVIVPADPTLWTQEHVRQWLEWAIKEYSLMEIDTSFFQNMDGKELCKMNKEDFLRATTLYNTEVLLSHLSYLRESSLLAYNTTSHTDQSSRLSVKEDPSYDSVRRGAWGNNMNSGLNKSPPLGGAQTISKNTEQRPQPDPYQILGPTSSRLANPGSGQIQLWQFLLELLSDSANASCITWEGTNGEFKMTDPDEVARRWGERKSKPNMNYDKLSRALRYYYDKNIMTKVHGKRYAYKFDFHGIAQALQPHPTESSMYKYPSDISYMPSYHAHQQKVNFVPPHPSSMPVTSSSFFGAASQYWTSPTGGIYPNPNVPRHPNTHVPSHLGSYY
Procedure, shortened: (§1)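 After expression in yeast as GST fusions, human transcription factors were bound to glutathione beads, DNA-barcoded and mixed with a tag-only sample. The pools were incubated with 200 nmole of a 16-mer random double-stranded DNA library in Tris/NaCl/DTT/glycerol buffer (30 min, room temperature), washed and crosslinked with 0.1% formaldehyde. Proximity ligation with BsaI/T4 ligase ran for 1 h at 37 °C, before PCR amplification and sequencing on an Illumina NextSeq500. Binding signal is a hexamer's read frequency for a factor divided by its frequency for the tag-only sample.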

GABPA = target: T2, GABPA (Homo sapiens, UniProt Q06546 1-454)
T2 sequence: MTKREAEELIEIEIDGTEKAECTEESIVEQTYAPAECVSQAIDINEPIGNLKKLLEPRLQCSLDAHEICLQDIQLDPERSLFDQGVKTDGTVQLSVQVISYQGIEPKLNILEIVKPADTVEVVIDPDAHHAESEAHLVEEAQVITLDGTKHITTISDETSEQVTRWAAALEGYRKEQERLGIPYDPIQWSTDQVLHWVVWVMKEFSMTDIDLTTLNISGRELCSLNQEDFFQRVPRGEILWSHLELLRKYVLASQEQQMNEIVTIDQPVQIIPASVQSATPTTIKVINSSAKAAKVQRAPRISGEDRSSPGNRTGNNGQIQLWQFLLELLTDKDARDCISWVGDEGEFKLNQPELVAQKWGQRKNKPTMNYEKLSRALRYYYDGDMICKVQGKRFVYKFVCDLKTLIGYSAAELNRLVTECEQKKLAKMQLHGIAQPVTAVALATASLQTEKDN
Procedure, shortened: as §1

ERG = target: T3, ERG (Homo sapiens, UniProt P11308 1-479)
T3 sequence: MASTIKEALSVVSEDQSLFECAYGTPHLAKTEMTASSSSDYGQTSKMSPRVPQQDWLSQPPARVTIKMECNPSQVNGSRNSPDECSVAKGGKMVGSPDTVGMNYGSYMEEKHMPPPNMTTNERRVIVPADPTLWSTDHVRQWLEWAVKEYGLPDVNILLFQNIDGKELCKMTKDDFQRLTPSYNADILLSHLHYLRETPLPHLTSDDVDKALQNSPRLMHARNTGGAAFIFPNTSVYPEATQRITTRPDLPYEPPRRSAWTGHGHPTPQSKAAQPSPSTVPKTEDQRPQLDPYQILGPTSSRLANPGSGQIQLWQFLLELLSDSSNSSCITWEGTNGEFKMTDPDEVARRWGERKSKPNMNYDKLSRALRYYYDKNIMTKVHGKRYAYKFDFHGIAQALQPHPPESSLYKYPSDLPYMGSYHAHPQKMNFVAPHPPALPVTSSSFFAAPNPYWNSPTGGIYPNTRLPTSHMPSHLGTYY
Procedure, shortened: as §1

EHF = target: T4, EHF (Homo sapiens, UniProt Q9NZC4 1-300)
T4 sequence: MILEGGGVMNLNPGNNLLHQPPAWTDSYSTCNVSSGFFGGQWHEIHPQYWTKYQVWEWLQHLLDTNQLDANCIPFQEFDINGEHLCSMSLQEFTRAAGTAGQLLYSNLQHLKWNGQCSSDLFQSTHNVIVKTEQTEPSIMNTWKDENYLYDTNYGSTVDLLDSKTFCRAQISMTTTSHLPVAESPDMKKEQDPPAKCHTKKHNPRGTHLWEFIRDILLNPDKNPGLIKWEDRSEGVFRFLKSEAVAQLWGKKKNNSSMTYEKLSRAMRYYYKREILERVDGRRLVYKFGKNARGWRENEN
Procedure, shortened: as §1

SPI1 = SPI1 (Homo sapiens, UniProt P17947 1-270)
Procedure, shortened: as §1

SPIB = SPIB (Homo sapiens, UniProt Q01892 1-262)
Procedure, shortened: as §1

FEV = target: T5, FEV (Homo sapiens, UniProt Q99581 1-238)
T5 sequence: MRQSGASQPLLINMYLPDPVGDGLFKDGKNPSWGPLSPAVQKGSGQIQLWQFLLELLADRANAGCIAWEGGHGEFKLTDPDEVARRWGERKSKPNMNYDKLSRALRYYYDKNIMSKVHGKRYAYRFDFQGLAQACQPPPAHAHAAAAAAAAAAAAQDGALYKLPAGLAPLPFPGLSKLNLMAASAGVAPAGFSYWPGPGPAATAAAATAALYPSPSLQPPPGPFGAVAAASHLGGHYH
Procedure, shortened: as §1

ETV5 = ETV5 (Homo sapiens, UniProt P41161 1-510)
Procedure, shortened: as §1

SPIC = target: T6, SPIC (Homo sapiens, UniProt Q8N5J4 1-248)
T6 sequence: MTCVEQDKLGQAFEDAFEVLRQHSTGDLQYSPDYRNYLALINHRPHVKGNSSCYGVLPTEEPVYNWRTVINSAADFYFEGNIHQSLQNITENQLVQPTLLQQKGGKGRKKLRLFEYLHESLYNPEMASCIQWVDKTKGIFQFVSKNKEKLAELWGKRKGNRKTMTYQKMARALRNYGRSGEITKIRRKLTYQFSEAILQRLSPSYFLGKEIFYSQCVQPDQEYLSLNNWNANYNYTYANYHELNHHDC
Procedure, shortened: as §1

ELF4 = ELF4 (Homo sapiens, UniProt Q99607 1-663)
Procedure, shortened: as §1

ETV1 = ETV1 (Homo sapiens, UniProt P50549 1-477)
Procedure, shortened: as §1

ETV3L = target: T7, ETV3L (Homo sapiens, UniProt Q6ZN32 1-361)
T7 sequence: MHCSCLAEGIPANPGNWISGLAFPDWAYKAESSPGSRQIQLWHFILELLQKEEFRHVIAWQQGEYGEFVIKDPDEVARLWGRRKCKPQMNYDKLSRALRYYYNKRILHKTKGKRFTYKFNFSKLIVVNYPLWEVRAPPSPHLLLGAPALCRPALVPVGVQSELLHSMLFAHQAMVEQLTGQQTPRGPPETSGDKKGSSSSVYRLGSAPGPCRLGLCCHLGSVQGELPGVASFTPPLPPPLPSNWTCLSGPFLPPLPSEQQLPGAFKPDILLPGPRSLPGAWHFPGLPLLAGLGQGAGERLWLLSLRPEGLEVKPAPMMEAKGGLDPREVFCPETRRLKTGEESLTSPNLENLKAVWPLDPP
Procedure, shortened: as §1

ETV6 = ETV6 (Homo sapiens, UniProt P41212 1-452)
Procedure, shortened: as §1

ELK1 = target: T8, ELK1 (Homo sapiens, UniProt P19419 1-428)
T8 sequence: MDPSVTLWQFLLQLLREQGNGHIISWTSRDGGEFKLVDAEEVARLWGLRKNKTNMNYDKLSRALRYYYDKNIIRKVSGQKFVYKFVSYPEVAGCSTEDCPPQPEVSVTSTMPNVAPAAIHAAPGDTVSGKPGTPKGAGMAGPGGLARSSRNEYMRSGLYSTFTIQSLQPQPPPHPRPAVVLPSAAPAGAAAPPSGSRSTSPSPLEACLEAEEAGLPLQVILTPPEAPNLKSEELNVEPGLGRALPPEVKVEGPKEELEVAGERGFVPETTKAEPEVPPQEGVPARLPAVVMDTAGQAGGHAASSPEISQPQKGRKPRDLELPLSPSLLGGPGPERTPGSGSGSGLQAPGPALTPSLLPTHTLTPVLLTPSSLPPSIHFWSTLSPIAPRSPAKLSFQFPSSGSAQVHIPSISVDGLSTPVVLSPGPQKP
Procedure, shortened: as §1

ELF1 = ELF1 (Homo sapiens, UniProt P32519 1-619)
Procedure, shortened: as §1

ELK3 = target: T9, ELK3 (Homo sapiens, UniProt P41970 1-407)
T9 sequence: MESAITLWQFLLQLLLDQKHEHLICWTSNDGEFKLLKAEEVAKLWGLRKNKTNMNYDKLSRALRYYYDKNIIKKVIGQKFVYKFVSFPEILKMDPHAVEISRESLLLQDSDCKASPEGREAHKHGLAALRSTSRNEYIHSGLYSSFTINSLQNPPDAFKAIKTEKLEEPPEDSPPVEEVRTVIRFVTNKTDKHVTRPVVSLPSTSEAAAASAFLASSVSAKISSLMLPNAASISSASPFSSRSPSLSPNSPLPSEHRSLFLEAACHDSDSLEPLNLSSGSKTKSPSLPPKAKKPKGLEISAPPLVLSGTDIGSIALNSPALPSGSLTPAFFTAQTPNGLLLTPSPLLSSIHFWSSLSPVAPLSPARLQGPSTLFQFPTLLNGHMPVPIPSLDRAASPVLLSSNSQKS
Procedure, shortened: as §1

ERF = target: T10, ERF (Homo sapiens, UniProt P50548 1-548)
T10 sequence: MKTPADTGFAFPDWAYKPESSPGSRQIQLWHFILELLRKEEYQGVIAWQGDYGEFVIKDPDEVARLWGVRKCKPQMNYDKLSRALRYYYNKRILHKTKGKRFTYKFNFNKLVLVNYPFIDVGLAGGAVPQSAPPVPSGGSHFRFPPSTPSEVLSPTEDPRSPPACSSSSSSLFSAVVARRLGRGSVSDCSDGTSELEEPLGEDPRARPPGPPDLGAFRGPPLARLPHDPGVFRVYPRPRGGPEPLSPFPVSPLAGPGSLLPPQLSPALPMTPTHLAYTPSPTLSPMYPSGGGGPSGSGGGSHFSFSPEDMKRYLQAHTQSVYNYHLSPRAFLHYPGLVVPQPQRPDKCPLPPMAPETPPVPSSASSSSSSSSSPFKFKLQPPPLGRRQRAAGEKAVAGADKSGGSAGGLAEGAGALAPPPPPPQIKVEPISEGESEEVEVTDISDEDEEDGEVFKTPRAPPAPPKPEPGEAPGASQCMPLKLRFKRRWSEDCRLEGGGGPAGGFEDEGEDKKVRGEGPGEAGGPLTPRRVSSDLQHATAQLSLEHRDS
Procedure, shortened: as §1

ETS2 = target: T11, ETS2 (Homo sapiens, UniProt P15036 1-469)
T11 sequence: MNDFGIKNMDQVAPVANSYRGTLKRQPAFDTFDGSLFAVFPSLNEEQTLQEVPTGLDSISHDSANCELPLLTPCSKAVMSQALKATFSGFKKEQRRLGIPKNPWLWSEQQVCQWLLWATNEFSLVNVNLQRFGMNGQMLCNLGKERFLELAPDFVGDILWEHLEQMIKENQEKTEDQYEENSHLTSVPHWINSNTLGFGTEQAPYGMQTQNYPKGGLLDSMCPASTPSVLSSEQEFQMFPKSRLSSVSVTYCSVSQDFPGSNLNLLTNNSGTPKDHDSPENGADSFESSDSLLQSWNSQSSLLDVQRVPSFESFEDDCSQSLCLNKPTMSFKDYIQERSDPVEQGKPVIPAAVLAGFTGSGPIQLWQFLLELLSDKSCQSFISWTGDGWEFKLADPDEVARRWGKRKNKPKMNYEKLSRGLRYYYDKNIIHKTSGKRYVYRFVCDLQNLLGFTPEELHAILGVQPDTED
Procedure, shortened: as §1

ETV3 = target: T12, ETV3 (Homo sapiens, UniProt P41162-2 1-143)
T12 sequence: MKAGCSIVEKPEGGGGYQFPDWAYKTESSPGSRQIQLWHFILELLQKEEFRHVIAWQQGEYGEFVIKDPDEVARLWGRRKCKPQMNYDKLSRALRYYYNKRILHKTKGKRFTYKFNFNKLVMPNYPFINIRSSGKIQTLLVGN
Procedure, shortened: as §1

Chain of ELF4 (Q99607 whole entry): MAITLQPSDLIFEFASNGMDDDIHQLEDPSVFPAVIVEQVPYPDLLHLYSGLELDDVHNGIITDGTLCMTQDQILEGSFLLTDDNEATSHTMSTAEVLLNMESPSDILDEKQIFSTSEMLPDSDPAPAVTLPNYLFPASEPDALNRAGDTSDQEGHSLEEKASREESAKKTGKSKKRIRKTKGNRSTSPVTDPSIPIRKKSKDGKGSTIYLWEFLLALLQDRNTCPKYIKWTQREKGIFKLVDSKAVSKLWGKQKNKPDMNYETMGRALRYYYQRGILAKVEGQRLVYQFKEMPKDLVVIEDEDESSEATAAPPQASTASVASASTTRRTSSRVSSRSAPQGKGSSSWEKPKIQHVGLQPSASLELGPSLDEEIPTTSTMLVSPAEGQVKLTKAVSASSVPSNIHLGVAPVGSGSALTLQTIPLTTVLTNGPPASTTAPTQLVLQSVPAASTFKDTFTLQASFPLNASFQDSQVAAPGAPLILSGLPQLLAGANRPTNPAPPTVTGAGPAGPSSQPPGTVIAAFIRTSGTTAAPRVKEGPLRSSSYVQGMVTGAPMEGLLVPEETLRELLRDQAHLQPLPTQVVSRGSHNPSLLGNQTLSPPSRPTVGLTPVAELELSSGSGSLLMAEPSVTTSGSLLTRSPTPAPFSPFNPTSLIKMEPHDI
Chain of ETV1 (P50549 whole entry): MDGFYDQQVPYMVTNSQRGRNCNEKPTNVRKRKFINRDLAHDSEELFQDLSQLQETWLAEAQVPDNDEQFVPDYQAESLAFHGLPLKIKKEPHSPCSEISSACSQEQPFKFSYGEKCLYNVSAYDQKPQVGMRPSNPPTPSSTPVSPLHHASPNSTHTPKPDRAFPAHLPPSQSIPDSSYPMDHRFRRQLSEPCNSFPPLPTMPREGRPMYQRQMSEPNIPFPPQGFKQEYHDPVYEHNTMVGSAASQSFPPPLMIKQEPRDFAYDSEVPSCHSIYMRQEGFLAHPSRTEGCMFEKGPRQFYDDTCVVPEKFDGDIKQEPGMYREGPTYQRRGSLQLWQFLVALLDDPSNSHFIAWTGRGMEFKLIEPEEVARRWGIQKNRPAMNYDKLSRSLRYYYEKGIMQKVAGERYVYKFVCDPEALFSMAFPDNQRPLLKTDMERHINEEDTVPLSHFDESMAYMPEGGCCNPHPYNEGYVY
Chain of SPIB (Q01892 whole entry): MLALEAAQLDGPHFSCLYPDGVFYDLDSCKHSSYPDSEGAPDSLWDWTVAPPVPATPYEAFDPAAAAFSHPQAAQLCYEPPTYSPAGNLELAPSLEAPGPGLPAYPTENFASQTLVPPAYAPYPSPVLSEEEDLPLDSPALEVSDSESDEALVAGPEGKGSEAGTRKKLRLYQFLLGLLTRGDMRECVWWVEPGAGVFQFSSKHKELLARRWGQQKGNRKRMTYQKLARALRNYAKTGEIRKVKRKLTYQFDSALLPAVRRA
Chain of ETV5 (P41161 whole entry): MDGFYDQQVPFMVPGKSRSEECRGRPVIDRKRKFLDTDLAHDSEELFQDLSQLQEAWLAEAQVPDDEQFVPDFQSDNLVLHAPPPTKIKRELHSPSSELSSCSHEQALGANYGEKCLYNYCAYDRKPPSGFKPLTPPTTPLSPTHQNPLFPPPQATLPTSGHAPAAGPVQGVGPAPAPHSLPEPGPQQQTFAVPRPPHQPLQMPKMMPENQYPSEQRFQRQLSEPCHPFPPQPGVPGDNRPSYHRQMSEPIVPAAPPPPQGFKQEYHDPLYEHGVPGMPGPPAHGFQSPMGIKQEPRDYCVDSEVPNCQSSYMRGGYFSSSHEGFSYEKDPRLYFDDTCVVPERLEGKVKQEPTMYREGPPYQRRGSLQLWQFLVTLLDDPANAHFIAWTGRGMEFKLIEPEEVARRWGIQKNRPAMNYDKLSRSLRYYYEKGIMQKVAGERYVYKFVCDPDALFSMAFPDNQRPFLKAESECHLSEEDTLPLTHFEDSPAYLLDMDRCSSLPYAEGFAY
Chain of ETV6 (P41212 whole entry): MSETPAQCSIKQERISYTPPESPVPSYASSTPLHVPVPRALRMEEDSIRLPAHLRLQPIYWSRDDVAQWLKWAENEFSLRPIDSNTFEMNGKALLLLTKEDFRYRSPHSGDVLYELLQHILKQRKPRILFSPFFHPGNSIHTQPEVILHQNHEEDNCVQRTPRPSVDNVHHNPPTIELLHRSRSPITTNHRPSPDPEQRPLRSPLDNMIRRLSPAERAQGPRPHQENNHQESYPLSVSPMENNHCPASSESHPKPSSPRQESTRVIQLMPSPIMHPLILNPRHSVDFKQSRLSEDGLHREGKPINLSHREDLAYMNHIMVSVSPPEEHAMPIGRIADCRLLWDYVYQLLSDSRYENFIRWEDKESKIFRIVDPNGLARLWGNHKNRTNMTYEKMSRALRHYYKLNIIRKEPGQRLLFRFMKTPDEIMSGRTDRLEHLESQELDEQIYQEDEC
Chain of ELF1 (P32519 whole entry): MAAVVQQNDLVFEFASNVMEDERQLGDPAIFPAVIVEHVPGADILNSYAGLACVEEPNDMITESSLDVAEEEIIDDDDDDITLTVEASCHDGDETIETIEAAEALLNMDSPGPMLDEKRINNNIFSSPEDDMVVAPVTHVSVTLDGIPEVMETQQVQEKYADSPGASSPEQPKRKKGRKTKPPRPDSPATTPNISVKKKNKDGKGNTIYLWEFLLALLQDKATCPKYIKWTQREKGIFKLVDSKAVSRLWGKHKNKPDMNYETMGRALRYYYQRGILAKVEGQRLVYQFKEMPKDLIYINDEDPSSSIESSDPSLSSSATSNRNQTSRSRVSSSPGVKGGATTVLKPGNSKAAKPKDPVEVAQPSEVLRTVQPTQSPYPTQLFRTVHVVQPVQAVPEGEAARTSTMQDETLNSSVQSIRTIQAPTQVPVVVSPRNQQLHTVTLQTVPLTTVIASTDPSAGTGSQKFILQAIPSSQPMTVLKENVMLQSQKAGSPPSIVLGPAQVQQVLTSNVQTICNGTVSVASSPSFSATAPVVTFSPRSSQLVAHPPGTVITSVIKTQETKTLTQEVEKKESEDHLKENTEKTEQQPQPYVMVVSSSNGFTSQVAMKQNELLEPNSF

Sequence | binding signal (FLI1) | binding signal (GABPA) | binding signal (ERG) | binding signal (EHF) | binding signal (SPI1) | binding signal (SPIB) | binding signal (FEV) | binding signal (ETV5) | binding signal (SPIC) | binding signal (ELF4) | binding signal (ETV1) | binding signal (ETV3L) | binding signal (ETV6) | binding signal (ELK1) | binding signal (ELF1) | binding signal (ELK3) | binding signal (ERF) | binding signal (ETS2) | binding signal (ETV3)
TGTGGC | 1.05 fold enrichment (6-mer frequency, TF over GST control) | 1.03 fold enrichment (6-mer frequency, TF over GST control) | 1.07 fold enrichment (6-mer frequency, TF over GST control) | 1.02 fold enrichment (6-mer frequency, TF over GST control) | 1.14 fold enrichment (6-mer frequency, TF over GST control) | 1.09 fold enrichment (6-mer frequency, TF over GST control) | 1.13 fold enrichment (6-mer frequency, TF over GST control) | 1.01 fold enrichment (6-mer frequency, TF over GST control) | 1.14 fold enrichment (6-mer frequency, TF over GST control) | 1.02 fold enrichment (6-mer frequency, TF over GST control) | 1.05 fold enrichment (6-mer frequency, TF over GST control) | 1.06 fold enrichment (6-mer frequency, TF over GST control) | 1.19 fold enrichment (6-mer frequency, TF over GST control) |  |  |  |  |  | 
AACTGA | 1.07 fold enrichment (6-mer frequency, TF over GST control) | 1.08 fold enrichment (6-mer frequency, TF over GST control) | 1.11 fold enrichment (6-mer frequency, TF over GST control) | 1.1 fold enrichment (6-mer frequency, TF over GST control) | 1.13 fold enrichment (6-mer frequency, TF over GST control) | 1.15 fold enrichment (6-mer frequency, TF over GST control) | 1.15 fold enrichment (6-mer frequency, TF over GST control) | 1.11 fold enrichment (6-mer frequency, TF over GST control) | 1.37 fold enrichment (6-mer frequency, TF over GST control) | 1.05 fold enrichment (6-mer frequency, TF over GST control) | 1.16 fold enrichment (6-mer frequency, TF over GST control) | 1.09 fold enrichment (6-mer frequency, TF over GST control) | 1.1 fold enrichment (6-mer frequency, TF over GST control) | 1.08 fold enrichment (6-mer frequency, TF over GST control) | 1.13 fold enrichment (6-mer frequency, TF over GST control) | 1.06 fold enrichment (6-mer frequency, TF over GST control) | 1.08 fold enrichment (6-mer frequency, TF over GST control) | 1.16 fold enrichment (6-mer frequency, TF over GST control) | 1.06 fold enrichment (6-mer frequency, TF over GST control)
